{
  "source": "paper PMC7826789",
  "about": "(International Journal of Molecular Sciences, 2021)",
  "data": [
    {"test_system": "MAPK15", "values": [
      {"compound": "CCOc1ccc2c(-c3ccnc(Nc4cccc(C(F)(F)F)c4)n3)cnn2n1", "note": "[GW811761X]", "Kinases covered": "MAPK15"},
      {"compound": "O=C(Nc1n[nH]c2cc(-c3ccsc3)ccc12)C1CC1", "note": "[SB-732932]", "Kinases covered": "MAPK15"},
      {"compound": "CCOc1ccc2c(-c3ccnc(Nc4cc(OC)cc(C(F)(F)F)c4)n3)cnn2n1", "note": "[GW807982X]", "Kinases covered": "MAPK15"}
    ]},
    {"test_system": "MAPK9", "values": [
      {"compound": "Fc1ccc(-c2nn3ccccc3c2-c2ccncc2)cc1", "note": "[GW434756X]", "Kinases covered": "MAPK9"},
      {"compound": "O=C(O)/C=C/C(=O)O.OCCCNc1nccc(-c2c(-c3ccc(F)cc3)nn3cc(C(F)(F)F)ccc23)n1", "note": "[GW569293E]", "Kinases covered": "MAPK9"},
      {"compound": "Nc1nccc(-c2c(-c3ccc(F)cc3)ncn2C2CCN(Cc3ccccc3)CC2)n1", "note": "[SB-219980]", "Kinases covered": "MAPK9"}
    ]},
    {"test_system": "MEK5", "values": [
      {"compound": "COc1cc2ncnc(Nc3ccc(F)c(Cl)c3)c2cc1O[C@H]1CC[C@H](N)CC1", "note": "[BIBW3133BS]", "Kinases covered": "MEK5"},
      {"compound": "COc1cc2ncnc(Nc3cccc(Cl)c3F)c2cc1O[C@H]1CC[C@H]([C@@H]2NCCNC2=O)CC1", "note": "[BI00133844]", "Kinases covered": "MEK5"},
      {"compound": "CCCS(=O)(=O)Nc1ccc(F)c(-n2cc(-c3cncc(OC)c3)nn2)c1F", "note": "[BI00865461]", "Kinases covered": "MEK5"}
    ]}
  ]
}
